According to PubChem BioAssay (NCI):
The panel holds about 83,000 compounds, 20% with a hit somewhere; the sample as a whole holds those more often.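 Each cell line was grown in a 96-well plate and treated with one concentration of compound for 48 hours. Values below 10 were considered active.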 Values without a mark were called inactive. Activity calls are given as the source filed them.

Legend:
Experiment in all cases: NCI-60 one-dose screen, 48 h (100 = growth as untreated, 0 = no growth, -100 = all killed)
[1] = tested on: NCI-H322M lung; details: 10 µM unless noted
[2] = tested on: HOP-62 NSCLC; details: 10 µM unless noted
[3] = tested on: HOP-92 NSCLC; details: 10 µM unless noted
[4] = tested on: NCI-H522 lung; details: 10 µM unless noted
[5] = tested on: SNB-19 CNS; details: 10 µM unless noted
[6] = tested on: U251 CNS; details: 10 µM unless noted
[7] = tested on: EKVX NSCLC; details: 10 µM unless noted
[8] = tested on: CCRF-CEM leukemia; details: 10 µM unless noted
[9] = tested on: SR leukemia; details: 10 µM
[10] = tested on: RPMI-8226 leukemia; details: 10 µM unless noted
[11] = tested on: SK-OV-3 ovarian; details: 10 µM unless noted
[12] = tested on: IGROV1 ovarian; details: 10 µM
[13] = tested on: HS 578T breast; details: 10 µM unless noted
[14] = tested on: T-47D breast; details: 10 µM unless noted
[15] = tested on: BT-549 breast; details: 10 µM
[16] = tested on: MCF7 breast; details: 10 µM unless noted
[17] = tested on: HCC-2998 colon; details: 10 µM unless noted
[18] = tested on: NCI-H226 lung; details: 10 µM unless noted
[19] = tested on: TK-10 renal; details: 10 µM unless noted

SMILES: CCCCCCCCCCCCOc1ccc(C(=O)Oc2ccc(CSP3(=O)OCC4OC(n5cnc6c(N)ncnc65)C(F)C4OP(=O)(O)OCC4OC(n5ccc(=O)[nH]c5=O)C(F)C4O3)cc2)cc1 (stereo not drawn)
- growth [1]: 79%
- growth [2]: 115%
- growth [3]: 86.9%
- growth [4]: 69.4%
- growth [5]: 101%
- growth [6]: 109%
- growth [7]: 107%
- growth [8]: 68.3%
- growth [9]: 25.1%
- growth [10]: 72.2%
- growth [11]: 110%
- growth [12]: 97%
- growth [13]: 117%
- growth [14]: 88.5%
- growth [15]: 81.6%
- growth [16]: 93.4%
- growth [17]: 105%

SMILES: CC(=O)[O][Hg][CH2]C1(C)COC(C)([CH2][Hg][O]C(C)=O)CO1 (stereo not drawn)
- growth [18]: 86.7%
- growth [2]: 120%
- growth [4]: -58.9% (active)
- growth [5]: 71.1%
- growth [6]: -96.2% (active)
- growth [7]: 57.9%
- growth [8]: -65.3% (active)
- growth [9]: 9.98% (active)
- growth [10]: 26%
- growth [11]: 103%
- growth [12]: -81% (active)
- growth [13]: 84.3%
- growth [14]: 4.43% (active)
- growth [15]: -100% (active)
- growth [17]: 4.37% (active)

SMILES: CCOP(=O)(OCC)Oc1ccc(Sc2ccc(OP(=O)(OCC)OCC)cc2)cc1
- growth [18]: 101%
- growth [2]: 93.2%
- growth [3]: 79.7%
- growth [4]: 91.2%
- growth [5]: 100%
- growth [19]: 107%
- growth [8]: 86.3%
- growth [9]: 94.2%
- growth [10]: 90%
- growth [11]: 103%
- growth [12]: 98%
- growth [13]: 109%
- growth [14]: 97.9%
- growth [15]: 96%
- growth [16]: 118%
- growth [17]: 102%
